nsP2pro inh – Primary qHTS for inhibitors of NSP2Pro chikungunya virus (CHIKV); Polyprotein P1234 (Chikungunya virus (strain S27-African prototype)), Q8JUX6; FRET peptide cleavage, nsP2pro, fluorescence 1 h; Potency, µM (series often up to 24.9 µM), for inactives: top-dose activity change, negative = inhibition, most hits filed as inhibitors; hit rate 1.1% among 31,000; also: nearly all actives have a fitted effect of over 60% in size
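Purified recombinant nsP2pro (150 nM final) in 10 mM Tris-HCl pH 8.0 with 0.01% Tween 20 was preincubated 15 min at room temperature with compound (7 concentrations, up to 25 uM). FRET peptide 2 substrate (2.5 uM final) was then added; fluorescence was read after 1 h.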
nsP2 cell sec – Secondary cell base assay for inhibitors of NSP2Pro Chikungunya virus (CHIKV). shares compounds with nsP2pro inh. cell-based CHIKV nsP2 protease reporter assay. Potency, µM (doses to about 51.1 µM), without a hit: top-dose activity change, negative = inhibition, actives largely listed as inhibitors. hit rate 10% among 450; also: nearly all actives have a fitted effect of over 70% in size
Target sequence (Q8JUX6 220-798 limits assumed): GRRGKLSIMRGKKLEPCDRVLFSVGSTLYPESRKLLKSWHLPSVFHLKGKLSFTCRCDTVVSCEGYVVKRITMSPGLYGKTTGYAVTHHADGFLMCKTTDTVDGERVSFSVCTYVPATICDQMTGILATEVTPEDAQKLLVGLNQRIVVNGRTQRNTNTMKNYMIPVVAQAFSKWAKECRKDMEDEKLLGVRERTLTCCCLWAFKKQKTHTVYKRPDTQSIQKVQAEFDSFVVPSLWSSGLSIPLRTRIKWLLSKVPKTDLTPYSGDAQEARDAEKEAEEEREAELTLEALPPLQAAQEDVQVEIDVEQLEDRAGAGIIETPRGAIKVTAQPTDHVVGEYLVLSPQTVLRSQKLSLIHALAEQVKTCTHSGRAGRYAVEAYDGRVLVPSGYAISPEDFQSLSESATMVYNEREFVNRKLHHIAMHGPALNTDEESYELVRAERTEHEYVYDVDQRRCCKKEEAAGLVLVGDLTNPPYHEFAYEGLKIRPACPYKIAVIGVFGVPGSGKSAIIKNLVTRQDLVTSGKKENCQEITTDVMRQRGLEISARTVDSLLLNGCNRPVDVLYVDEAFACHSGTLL
CHIKV NSP2 FL – Selectivity profile for inhibitors of NSP2Pro chikungunya virus (CHIKV): Full length NSP2 enzyme counterscreen (CHIKV-NSP2); Full-length CHIKV NSP2 protease enzymatic counterscreen; hit rate 39% among 410; Potency, µM (highest dose often 50.7 µM), for the others: top-dose activity change, negative = inhibition, usual class: inhibitors; shares compounds with nsP2pro inh; also: nearly all actives have a fitted effect of over 65% in size
Furin counter – Selectivity profile for inhibitors of NSP2Pro chikungunya virus (CHIKV): Human furin counterscreen; shares compounds with nsP2pro inh; Recombinant human furin enzymatic counterscreen, fluorogenic substrate; Potency, µM (series often up to 50.6 µM), without a hit: at the top dose activity change, negative = inhibition, hits mostly inhibitors; hit rate 6% among 410
NS23 peptide cs – Selectivity profile for inhibitors of NSP2Pro chikungunya virus (CHIKV): Endogenous NS2/3 peptide Counterscreen. Potency, µM (highest dose often 51 µM), without a hit: at the highest dose activity change, negative = inhibition, hits mostly inhibitors. hit rate 34% among 410. Purified CHIKV nsP2 protease, endogenous NS2/3 peptide cleavage. shares compounds with nsP2pro inh; also: nearly all actives have a fitted effect of over 55% in size
Papain cs – Selectivity profile for inhibitors of NSP2Pro chikungunya virus (CHIKV): Papain Counterscreen; hit rate 5% among 410; Potency, µM (top dose mostly 51 µM), for inactives: top-dose activity change, negative = inhibition, most hits filed as inhibitors; purified papain protease activity, enzymatic inhibition; shares compounds with nsP2pro inh; AID 1964104, 2024
nsP2pro confirm – Confirmatory qHTS for inhibitors of NSP2Pro chikungunya virus (CHIKV); CHIKV nsP2 protease enzymatic activity, qHTS; hit rate 43% among 410; shares compounds with nsP2pro inh; AID 1964105, 2024; Potency, µM (series often up to 25.5 µM), for inactives: at the highest dose activity change, negative = inhibition, hits mostly inhibitors; also: nearly all actives have a fitted effect of over 75% in size
HCV NS3 4A cs – Selectivity profile for inhibitors of NSP2Pro chikungunya virus (CHIKV): NS34A-HCV Counterscreen. AID 1964106, 2024. Potency, µM (doses to about 50.9 µM), usual class: inhibitors. hit rate 20% among 410. shares compounds with nsP2pro inh. HCV NS3/4A protease biochemical counterscreen; also: nearly all actives have a fitted effect of over 55% in size
* hit, by the source's call; i = inactive; ? = inconclusive; [ ] = remark or other dose. Shown is part of a subset that was picked to be rich in hits. Calls follow the shape of the full dose curve. % is scaled to controls: 0 for no effect and ±100 for the full control effect; potency is read from the fitted curve at half-maximal effect.

SMILES	nsP2pro inh	others
Cc1nc(C2CCN(C(=O)Cc3ccccc3)CCN2C(=O)Cc2ccccc2)n[nH]1 (stereo not drawn)	?	nsP2 cell sec=1.1%;CHIKV NSP2 FL=?;Furin counter=-2.2%;NS23 peptide cs=?;Papain cs=-1.8%;nsP2pro confirm=?;HCV NS3 4A cs=?
COc1ccc(NC(=O)/C=C\C(=O)N(c2ccc(C(C)C)cc2)C(C(=O)NCc2ccco2)c2ccc(F)cc2)cc1 (stereo not drawn)	-19.2%
COC(=O)c1c(NC(=O)C(C)N2C(=O)c3ccccc3C2=O)sc2c1C(C(=O)OC)CC2 (stereo not drawn)	?	nsP2 cell sec=?;CHIKV NSP2 FL=?;Furin counter=-8.9%;NS23 peptide cs=5.8µM*;Papain cs=-9.5%;nsP2pro confirm=3.57µM*;HCV NS3 4A cs=i
O=S(=O)(c1ccccc1)n1nc(-c2ccccc2)nc1NCc1ccc(Cl)cc1	-10.3%
C=C1C(=O)O[C@@H]2/C=C(/C)CC3C=C(C[C@H](OC(=O)/C(C)=C\C)[C@@H]12)C(=O)O3 (stereo partly drawn)	-29.5%
COC(=O)[C@H](O)[C@H]1C(C)(C)[C@H](OC(=O)C(C)C)[C@@]2(O)C(=O)[C@]1(C)C1CC[C@]3(C)C(CC(=O)O[C@H]3c3ccoc3)[C@]13O[C@@H]32 (stereo partly drawn)	?	nsP2 cell sec=0.9%[17.6 µM];CHIKV NSP2 FL=?;Furin counter=4.4%[17.3 µM];NS23 peptide cs=-1.3%[17.2 µM];Papain cs=-4.8%[17.2 µM];nsP2pro confirm=?;HCV NS3 4A cs=i
O=C(Nc1ccc(Br)cc1)c1ccc(Br)c(S(=O)(=O)N2CCCCC2)c1	-4.4%
COc1cccc(/C=C/c2nc(C#N)c(N3CCN(C)CC3)o2)c1	-16.5%
Cc1ccc(S(=O)(=O)Nc2cnccc2C(=O)Nc2cccc3ccccc23)cc1	i
CC(=O)[C@H]1CC[C@H]2[C@@H]3CC=C4C[C@@H](O)CC[C@]4(C)[C@H]3CC[C@]12C	13.1%
Cc1ccc(CNc2ncnc3ccc(-c4ccc(CO)o4)cc23)o1	?	nsP2 cell sec=13.6%;CHIKV NSP2 FL=17.6%;Furin counter=-10.7%;NS23 peptide cs=i;Papain cs=46.1%;nsP2pro confirm=8.5%;HCV NS3 4A cs=i
OCc1ccc(-c2ccc3ncnc(NCCc4cnc[nH]4)c3c2)o1	1.12µM*	nsP2 cell sec=20.6µM*;CHIKV NSP2 FL=1.7%;Furin counter=-6.4%;NS23 peptide cs=1.8%;Papain cs=6.7%;nsP2pro confirm=82.2%;HCV NS3 4A cs=10.3µM*
O=C(CN1C(=O)C(c2ccccc2)=NC12CCCCCC2)NCC1CCCO1 (stereo not drawn)	-6.0%
COCCN1CCOC[C@H]2CCN(C(=O)c3cnccn3)C[C@H]21	-23.4%
COc1ccc(C2(O)c3ccccc3NC(=O)C2OC)cc1 (stereo not drawn)	-4.5%
Cc1cc(C)nc(NC(=S)N2CCN(c3noc4ccccc34)CC2)c1	-4.1%
CC(C)C(=O)NCC1(N(C)C)CCCCC1	13.1%
CCN(Cc1sccc1C)c1ncnc2ccc(-c3ccc4c(c3)OCO4)cc12	i
COc1ccccc1C(=O)Nc1nc(-c2ccccc2)cs1	-6.4%
Cc1cnc(-c2ccccc2C(C)C)nc1NCc1ccc(C#N)cc1	i
CCCCC1CCC(C(=O)N2CC(=O)Nc3ccc(Br)cc3C2c2ccc(F)cc2)CC1 (stereo not drawn)	-5.1%
CN(Cc1ccccc1)C(=O)CC1CCN(C(=O)Cc2ccccc2)C1 (stereo not drawn)	6.0%
O=C(NCCc1ccc(Cl)cc1)c1ccc(Cn2c(=O)[nH]c3ccccc3c2=O)cc1	-14.4%
COc1cccc(-c2nc(CS(=O)(=O)CC(=O)NCCCN3CCN(C)CC3)c(C)o2)c1	-2.8%
N#Cc1ccc(-c2ccc(CNc3ccc(N4CCCCC4)cc3)o2)cc1	3.55µM*	nsP2 cell sec=?;CHIKV NSP2 FL=-60.9%;Furin counter=-4.3%;NS23 peptide cs=?;Papain cs=-20.9%;nsP2pro confirm=?;HCV NS3 4A cs=1.83µM*
CC(CNC(=O)c1cc2cc(S(=O)(=O)N3CCCCC3)ccc2n1C)c1ccccc1 (stereo not drawn)	-12.6%
